High-throughput results deposited in PubChem BioAssay by National Center for Advancing Translational Sciences (NCATS).
Shown are actives, neighbours in structure and some others; about 10% of the full set was active somewhere.
G9a inh: G9a (human) methyltransferase inhibition | 350,000 tested, 8.8% active | Potency, µM (doses to about 102 µM), for the others: at the highest dose activity, negative = inhibition, most hits filed as inhibitors | AID 504332 | G9a H3K9 monomethylation, AlphaScreen, 2 h; also: potency is read from the fitted curve at half-maximal effect; % is scaled to controls: 0 for no effect and ±100 for the full control effect; nearly all actives have a fitted effect of over 75% in size
Target sequence (Q96KQ7 913-1193 limits assumed): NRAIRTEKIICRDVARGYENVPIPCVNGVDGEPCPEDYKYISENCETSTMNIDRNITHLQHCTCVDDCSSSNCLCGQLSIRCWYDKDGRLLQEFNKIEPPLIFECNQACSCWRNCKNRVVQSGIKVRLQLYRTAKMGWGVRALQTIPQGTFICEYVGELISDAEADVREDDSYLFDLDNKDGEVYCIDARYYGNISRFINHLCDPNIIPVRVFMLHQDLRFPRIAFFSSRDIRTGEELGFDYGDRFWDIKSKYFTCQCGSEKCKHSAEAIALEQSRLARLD
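AlphaScreen detection with an anti-monomethyl H3K9 antibody quantified product after a 2 h room-temperature reaction containing 500 nM biotinylated H3K9 peptide, 20 µM SAM and 20 nM enzyme, which had been preincubated 15 min with compound.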
JMJD2A Tudor inh: inhibitors of human JMJD2A Tudor domain; 390,000 tested, 4.4% active; AlphaScreen JMJD2A-Tudor / H3K4me3 peptide binding; Potency, µM (highest dose often 114 µM), for inactives: at the top dose activity change, negative = inhibition, usual class: inhibitors; also: potency is read from the fitted curve at half-maximal effect; % is scaled to controls: 0 for no effect and ±100 for the full control effect; nearly all actives have a fitted effect of over 50% in size
BAZ2B inh: BAZ2B (human) inhibition | Q9UIF8 | AlphaScreen BAZ2B-H3K14Ac peptide displacement | Potency, µM (top dose mostly 114 µM), for inactives: at the highest dose activity change, negative = inhibition, most hits filed as inhibitors | 360,000 tested, 4.4% active | AID 504333; also: potency is read from the fitted curve at half-maximal effect; % is scaled to controls: 0 for no effect and ±100 for the full control effect; nearly all actives have a fitted effect of over 60% in size
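AlphaScreen displacement of biotin-H3(5-23)K14Ac peptide (50 nM final) from BAZ2B (50 nM final) in PBS pH 7.4, 0.01% Tween-20; complex preformed 30 min RT, then compounds (top 110 uM) 30 min RT, beads 20 min dark.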
HP1b binding inh: HP1-beta chromodomain-methylated histone interaction inhibition | Potency, µM (series often up to 114 µM), without a hit: top-dose activity change, negative = inhibition, most hits filed as inhibitors | AlphaScreen HP1-beta / biotin-H3K9me3 peptide binding | AID 540317 | 390,000 tested, 0.56% active; also: potency is read from the fitted curve at half-maximal effect; nearly all actives have a fitted effect of over 70% in size
Target sequence (P83916 whole entry, looked up): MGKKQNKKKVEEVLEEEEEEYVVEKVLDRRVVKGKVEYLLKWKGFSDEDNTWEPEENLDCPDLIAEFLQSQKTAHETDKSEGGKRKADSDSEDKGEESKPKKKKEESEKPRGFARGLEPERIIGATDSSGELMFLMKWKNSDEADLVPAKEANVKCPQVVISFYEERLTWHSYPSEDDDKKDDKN
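AlphaScreen: HP1-beta (50 nM) preformed 30 min with biotin-H3(1-18)K9me3 peptide (50 nM) in PBS pH 7.4, 0.01% Tween-20. Compound added for 30 min at RT, then streptavidin donor/nickel chelate acceptor beads (10 ug/mL) for 30 min.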
Six1-Eya2 blk: inhibitors of human Six1/Eya2 interaction; 360,000 tested, 0.56% active; AID 651725; activity change, % (concentration not given with the values); AlphaScreen GST-Six1/His-Eya2 binding, biochemical; stronger effect = lower value; Q15475+O00167; in the data active = activity change below about -65%; inconclusive = mostly about -30% to -63%; also: % is scaled to controls: 0 for no effect and ±100 for the full control effect
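Homogeneous AlphaScreen proximity assay pairing GST-Six1 with His-tagged Eya2 (added as 5X mix: 250 nM and 500 nM) in 50 mM Tris pH 8.0, 300 mM NaCl, 1 mM TCEP. Glutathione donor and nickel acceptor beads; 1 h, 37 °C, dark.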
CtBP-E1A blk: blocks the CtBP interaction with E1A. activity change, % (no concentration beside the values). AlphaScreen GST-E1A/His-CtBP binding, 1536-well; stronger effect = lower value. 340,000 tested, 0.49% active; in the data active = activity change below about -65%; inconclusive = mostly about -30% to -63%; also: % is scaled to controls: 0 for no effect and ±100 for the full control effect
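Homogeneous bead-based format: GST-tagged E1A captured on glutathione donor beads, His-tagged CtBP on nickel acceptor beads; compounds precede bead addition by 2 h at 37 °C.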
* hit, by the source's call; ? = inconclusive; · = no result given; [ ] = dose if it differs, or a comment. Unless noted, calls follow the shape of the dose curve; as a rule, active = well fitted inhibition curve with a large enough effect; inconclusive = small, poorly fitted or top-dose-only effect; inactive = no such curve, though single readings can be large or run the other way.

SMILES	G9a inh	JMJD2A Tudor inh	BAZ2B inh	HP1b binding inh	Six1-Eya2 blk	CtBP-E1A blk
O=C(Nc1cc(OC(=O)C(F)(F)F)c2nonc2c1OC(=O)C(F)(F)F)C(F)(F)F	·	-8%[57.1 µM]	·	-6%[57 µM]	·	·
CNC(=S)Nc1ccc(C)c(NC(=S)NC)c1	28µM*	-15%	-26%	?	7	-7
CCOC(=O)c1cc(S(=O)(=O)NCc2ccc(Cl)cc2)[nH]n1	7.9µM*	-22%	?	12%[57 µM]	·	·
O=CN1CCN(C(=O)c2ccccc2F)CC1	0%[59 µM]	-7%	·	11%	1	3
Cc1ccccc1OCC(=O)Nc1ccc(C(=O)OCc2cc(=O)n3ccsc3n2)cc1	15%[59 µM]	-4%	-24%	13%	·	·
COc1ccc(N2CCN(c3ccc(N4C(=O)COCC4=O)cc3[N+](=O)[O-])CC2)cc1	50µM*	-32%	?	-14%	-6	-9
Cc1ccc(C(C)C)c(OCC(=O)N/N=C/c2cccn2C)c1	·	?	25µM*	?	-5	·
CCOC(=O)CC1C(=O)NCCN1c1nc2ccc(C)cn2c(=O)c1/C=C1\SC(=S)N(C(C)CC)C1=O (stereo not drawn)	·	·	28µM*	·	·	·
CCS(=O)(=O)c1ncc(Cl)c(C(=O)Nc2ccccc2OC)n1	·	-5%	-7%	53%	-4	6
CCOC(=O)C1CCN(C(=O)CCC(=O)NNc2nc3ccccc3c3nc(C)nn23)CC1	45µM*	-1%	-10%	44%	-4	·
CCN(CC)C(=O)CSc1nc(C)cc(-c2cccs2)c1C#N	10µM*	56µM*	-16%	2%	-2	5
Cc1cccc2nc(-c3ccco3)c(Nc3ccc4c(c3)OCO4)n12	35µM*	45µM*	20µM*	?	-11	-26
COc1ccc(C2=NN(C3=NN=C(N)Cc4ncnn43)C(O)(C(F)(F)F)C2)cc1 (stereo not drawn)	·	-18%	?	39%	-68*	-86*
Cc1[nH]c2ccc(F)cc2c(=O)c1SC(F)(F)C(F)C(F)(F)F (stereo not drawn)	32µM*	-9%	10%	28%	0	1
COc1cccc(N2CC(NC(=O)C(c3ccccc3)c3ccccc3)CC2=O)c1 (stereo not drawn)	-2%[59 µM]	-15%	-12%	-6%	·	·
COC(=O)C1=C(C)NC(C)=C(C(=O)OC)C1c1ccc(-c2cc(Cl)ccc2Cl)o1	18µM*	-12%	-5%	53%	1	11
Cc1cccc(N(C)C(=O)Cn2c(=O)oc3cc(S(=O)(=O)N4CCCCC4)ccc32)c1	5%[59 µM]	-17%	-1%	8%	·	·
CCN(CC)C(=O)Cn1cc(SCC(=O)Nc2cc(C)on2)c2ccccc21	-7%	89µM*	-12%	14%	1	6
Cn1c(=O)c2c(-c3ccccc3Br)n(C(C)(C)C)cc2n(C)c1=O	-32%[59 µM]	-32%	79µM*	-8%	·	·
CSCC[C@@H](C(=O)Nc1cccc(F)c1)N1Cc2ccccc2C1=O	18µM*	-24%	-34%	26%	·	·
COc1cccc(N=Nc2ccc(O)c3ncccc23)c1	10µM*	18µM*	7.9µM*	?	-70*	-96*
COCCNC(=O)CCCN1C(=O)CCn2nc(-c3cccn3C)cc21	-32%[59 µM]	-20%	-26%	13%[57 µM]	·	·
COc1ccc(NS(=O)(=O)c2cc(NC(=O)c3cccnc3Cl)ccc2N2CCCC2)cc1	45µM*	?	-30%	17%	-12	-2
Fc1cccc(CN2CCC(Cc3ccccc3)CC2)c1	28µM*	56µM*	79µM*	?	-2	·
CCN(CC)C(=O)[C@H]1CC(CC(=O)NC/C=C(\C)CCC=C(C)C)C(=O)N2CCc3c([nH]c4ccc(OC)cc34)[C@]12C (stereo partly drawn)	·	50µM*	·	?	-23	-18
SMILES	G9a inh	JMJD2A Tudor inh	BAZ2B inh	HP1b binding inh	Six1-Eya2 blk	CtBP-E1A blk
O=S(=O)(c1ccc2c(c1)OCCO2)N1CCN(CCc2ccccc2)CC1	·	?	·	-16%	·	·
CCCCNS(=O)(=O)c1ccc2nc(SCC(=O)c3ccccc3OC)[nH]c2c1	35µM*	-16%	0%	28%	-9	-12
COc1ccc(OC)c(S(=O)(=O)n2nnc3ccccc32)c1	-29%[59 µM]	-10%	?	37%	?	2
CCOc1ccc(C2CC(c3c(O)n(C4CCCCC4)c(=O)[nH]c3=O)=Nc3ccccc3S2)cc1 (stereo not drawn)	-10%[59 µM]	-27%	?	-2%	·	·
COc1ccc(CC(N)c2csc(Nc3ccccn3)n2)cc1 (stereo not drawn)	·	·	·	·	-88*	-92*
CCOc1ccc2nc(NCCNC(=O)C3CC3)c(C)cc2c1	79µM*	-1%	1%	10%	-2	-5
COc1cc(Nc2ncc3c(n2)CCN(Cc2cc(F)cc(F)c2)C3)cc(OC)c1	-28%[59 µM]	-22%	?	8%	·	·
O=C(NCc1ccc2c(c1)CCN2C(=O)c1ccccc1)c1ccco1	4%[59 µM]	-5%	-3%	23%	·	·
Clc1ccc(-c2nc3sccn3c2/C=N/OCc2ccc(Cl)c(Cl)c2)cc1	26%[59 µM]	·	·	·	·	·
CS(=O)(=O)N1CCc2cc(C(=O)NCc3ccccc3)ccc21	8%[59 µM]	-24%	4%	12%	·	·
CCc1ccc(Nc2nnc(SCC(=O)NC(=O)CN3CCCC3=O)s2)cc1	6.3µM*	?	?	-6%	-13	1
CCCC(=O)NC(c1ccc(OC)c(OC)c1)c1cc(Cl)c2cccnc2c1O (stereo not drawn)	·	-21%	-11%	37%	-72*	-79*
C/C(CC(=O)Nc1ccc(N(C)C)cc1)=N\NC(=O)c1ccccc1Cl	·	·	·	·	16	24
N#CC1=C(N)C(C#N)(C#N)C(c2cccnc2)C2COCC=C12 (stereo not drawn)	?	-9%[57.1 µM]	17%	64%	1	1
O=C1NN(c2ccccc2)C(=O)/C1=C\c1ccccc1	40µM*	-15%	-21%	33%	6	0
COc1ccc(/C=C(\C#N)c2nc3ccccc3c(=O)[nH]2)cc1OC	0%[59 µM]	-16%	3%	14%	·	·
CCn1ccnc1CN1CCc2c([nH]c3ccccc23)C1C1CCCCC1 (stereo not drawn)	45µM*	14µM*	35µM*	-16%	-1	0
CCNC(=O)C1CCCN(c2nn3cc(-c4ccc(C)cc4)nc3s2)C1 (stereo not drawn)	-49%[59 µM]	-23%	-2%	18%	·	·
COc1ccc(OC)c(C2=NS(=O)(=O)N(C)C(C(=O)NCc3cccs3)=C2)c1	-2%	22µM*	-30%	-7%	-3	-11
S=C1NC2(CCCC2)Nc2ccccc21	11µM*	-13%	?	49%	-11	-1
